Source: PubChem BioAssay
ADAM17 inh: ADAM17 inhibition, QFRET primary screen; AID 720648; 0.83% of 370,000 active; recombinant ADAM17, EDANS/DABCYL FRET peptide cleavage; inhibition, % at 6.95 µM; P78536;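 active = inhibition above the mean of compounds lying between control limits plus 3 SD, set per campaign, cut at about 8.5% in these data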;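 also: 0% = DMSO-only wells as the low control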
GC-A act: GC-A (human) enzyme activation | AID 1671463 | 0.14% of 370,000 active | HEK293 GC-A cells, cGMP TR-FRET, EC30 ANP; 0% at EC30 ANP, 100% saturating ANP | activation, % at 10 µM | P16066; in the data active = activation above about 40%
ADAM10 inh: inhibits human ADAM10; 0.62% of 370,000 active; inhibition, % at 7 µM; recombinant ADAM10, EDANS/DABCYL FRET peptide cleavage, 3 h;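 active = inhibition above a per-campaign cutoff equal to the mean of compounds falling between control-based bounds plus 3 SD, cut at about 20% in these data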;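 also: 0% = DMSO wells while the 100% control is not disclosed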
GC-B act: GC-B (human) receptor activation. P20594. HEK293-GC-B cells, CNP EC30, cGMP TR-FRET; 0% at EC30 CNP, 100% saturating CNP. activation, % at 10 µM. 0.11% of 370,000 active. AID 1920062;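 active = activation at 10 µM reaching about 35% in either raw or pattern-adjusted values, limit read from the data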
ADAM10 counter: inhibits human ADAM10 in ADAM17 exosite counter-screen; shares compounds with ADAM17 inh; recombinant ADAM10, EDANS/DABCYL FRET peptide cleavage, 3 h; inhibition, % at 6.95 µM; 47% of 2,900 active; AID 743256;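 active = mean inhibition over the triplicate runs exceeds the activity threshold set in the earlier primary screen, cut at about 20% in these data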;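 also: 0% = DMSO wells and 100% = marimastat wells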
ADAM17 confirm: confirmation of inhibitors of human ADAM17; shares compounds with ADAM17 inh; 65% of 2,900 active; inhibition, % at 6.95 µM; AID 743257; recombinant ADAM17, EDANS/DABCYL QFRET peptide cleavage;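 active = mean inhibition across replicates above the hit cutoff set in the primary screen, cut at about 8.5% in these data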;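 also: 0% = DMSO wells and 100% = marimastat wells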
* = called active by the depositor. This is a sample that favours compounds with a hit; in the whole collection about 1.3% have one here.

How did CCOC(=O)Cc1csc(NC(=O)COc2ccccc2)n1 do in these assays?
ADAM17 inh: 10.0*; GC-A act: -0.6; ADAM10 inh: 11.0; GC-B act: 3.6; ADAM10 counter: -8.5; ADAM17 confirm: -0.5

Results for COCCOC(=O)c1c(C)oc2ccc(NS(=O)(=O)c3cccs3)cc12 ?
ADAM17 inh: 1.6; GC-A act: 0.6; ADAM10 inh: -1.1; GC-B act: 4.3

What do the screens show for `N/C(=N\S(=O)(=O)c1cc(C(F)(F)F)cc(C(F)(F)F)c1)c1ccncc1`?
ADAM17 inh: -2.6; GC-A act: 1.5; ADAM10 inh: -7.8; GC-B act: 0.2

What do the screens show for `CCOC(=O)c1ccc(NCc2cccnc2)cc1`?
ADAM17 inh: -3.1; GC-A act: -3.5; ADAM10 inh: -9.2; GC-B act: 0.1

How did CCN(c1ccccc1)S(=O)(=O)c1cccc(C(=O)NCC(c2ccc(F)cc2)N2CCOCC2)c1 (centres undefined) do in these assays?
ADAM17 inh: 0.8; GC-A act: 1.5; ADAM10 inh: -7.4; GC-B act: 5.1

Results for C=CCC[C@@H](Cc1ccc(F)cc1)C(=O)OC[C@@H](Cc1c[nH]c2ccccc12)NC(=O)[C@@H](CC=C)CC(=O)N(CCO)Cc1ccccc1 ?
ADAM17 inh: 9.5*; GC-A act: -6.4; ADAM10 inh: 6.9; GC-B act: -2.6; ADAM10 counter: 36.8*; ADAM17 confirm: 21.2*

Results for O=C(C1CCCO1)N1CCN(S(=O)(=O)c2cc(C(F)(F)F)ccc2Cl)CC1 (centres undefined) ?
ADAM17 inh: -4.1; GC-A act: 2.4; ADAM10 inh: -7.7; GC-B act: 3.0

What do the screens show for `CCNC(=O)C/C(C)=N/NC(=O)C1CCCCC1`?
ADAM17 inh: 8.9*; GC-A act: 1.6; ADAM10 inh: 7.3; GC-B act: 1.1; ADAM10 counter: -2.7; ADAM17 confirm: -0.2

What do the screens show for `Cc1cc(F)cc(-c2cc(C(=O)NCc3cccc(Cl)c3)[nH]n2)c1`?
ADAM17 inh: 9.1*; GC-A act: 3.3; ADAM10 inh: 12.1; GC-B act: 4.1; ADAM10 counter: 6.0; ADAM17 confirm: 2.2

How did O=C(Nc1ccccc1)c1ccc(-c2ccccc2C(F)(F)F)o1 do in these assays?
ADAM17 inh: 9.2*; GC-A act: -2.2; ADAM10 inh: 15.5; GC-B act: -5.1; ADAM10 counter: 15.1; ADAM17 confirm: 8.6

Results for S=C(NCCc1ccc(Cl)cc1)Nc1ccc(Cl)cc1Cl ?
ADAM17 inh: 16.2*; GC-A act: 0.4; ADAM10 inh: 29.4*; GC-B act: -3.7; ADAM10 counter: 34.0*; ADAM17 confirm: 19.1*

What do the screens show for `Cc1sc2nc(CSC(C)C(=O)NC3(C#N)CCCCC3)[nH]c(=O)c2c1C` (centres undefined)?
ADAM17 inh: -9.2; GC-A act: -1.3; ADAM10 inh: -29.8; GC-B act: -3.6

Results for CCCOc1ccc(F)cc1-c1cc(C(=O)NCc2cccc(C(F)(F)F)c2)[nH]n1 ?
ADAM17 inh: 9.7*; GC-A act: 2.7; ADAM10 inh: 15.0; GC-B act: 6.4; ADAM10 counter: 22.4*; ADAM17 confirm: 15.1*

What do the screens show for `Cc1ccc(S(=O)(=O)N2C[C@H]3C(=O)C[C@@H](c4ccccc4)N(S(=O)(=O)c4ccccc4C)[C@H]3C[C@H]2c2ccccc2)cc1`?
ADAM17 inh: 10.7*; GC-A act: -1.3; ADAM10 inh: 13.1; GC-B act: 3.5; ADAM10 counter: 21.6*; ADAM17 confirm: 9.9*

What do the screens show for `Cc1ccc2nc(SCC(=O)Nc3cccc(S(=O)(=O)N(C)C)c3)[nH]c2c1`?
ADAM17 inh: 11.6*; GC-A act: -1.6; ADAM10 inh: 19.4; GC-B act: 1.5; ADAM10 counter: 12.0; ADAM17 confirm: 10.6*
